The panel holds about 83,000 compounds, 20% with a hit somewhere; the sample as a whole holds those more often.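 Growth was measured after 48 h exposure to one concentration of compound in 96-well plates. Values under 10 count as active.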 A number with no mark means an inactive call. Activity calls are given as the source filed them.
Tests used:
Assay in all cases: NCI-60 one-dose screen, 48 h (100 = growth as untreated, 0 = no growth, -100 = all killed)
Conditions in all cases: 10 µM unless noted
HCT-15 colon = test system: HCT-15 colon
HT29 colon = test system: HT29 colon
SNB-75 CNS = test system: SNB-75 CNS
SNB-19 CNS = test system: SNB-19 CNS
PC-3 prostate = test system: PC-3 prostate
SK-MEL-5 melanoma = test system: SK-MEL-5 melanoma
UACC-62 melanoma = test system: UACC-62 melanoma
LOX IMVI melanoma = test system: LOX IMVI melanoma
SK-MEL-28 melanoma = test system: SK-MEL-28 melanoma

| Structure (SMILES) | growth (HCT-15 colon) | growth (HT29 colon) | growth (SNB-75 CNS) | growth (SNB-19 CNS) | growth (PC-3 prostate) | growth (SK-MEL-5 melanoma) | growth (UACC-62 melanoma) | growth (LOX IMVI melanoma) | growth (SK-MEL-28 melanoma) |
| --- | --- | --- | --- | --- | --- | --- | --- | --- | --- |
| COCCOc1cnc2ccn([C@H](C)c3nnc4c(F)cc(-c5cnn(C)c5)cn34)c(=O)c2c1 | 95.5% | 104% | 93.2% | 73.9% | 78.7% | 47.5% | 20.7% | 61.5% | 44% |
| Cn1ncc(Cl)c1-c1cc(C(=O)N[C@H](CN)Cc2ccc(F)c(F)c2)oc1Cl | 6.57% (active) | -11.7% (active) | -86.4% (active) | 2.29% (active) | -25% (active) | -96.2% (active) | -78.5% (active) |  | -77.1% (active) |
| C[C@]12O[C@H](C[C@]1(O)CO)n1c3ccccc3c3c4c(c5c6ccccc6n2c5c31)CNC4=O | -12.4% (active) | -22.5% (active) | -99.4% (active) | -20.6% (active) | -31% (active) | -87% (active) | -49.9% (active) | -70.5% (active) | -85.9% (active) |
| O=C1CSC(c2c(F)cccc2Cl)N1NC(=O)C(O)(c1ccccc1)c1ccccc1 (stereo unspecified) | 102% | 95.9% | 82.9% | 98.4% | 95.5% | 89.5% | 82.8% |  | 107% |
| COC(=O)[C@@H](NC(=O)[C@@H](OC)[C@@H]1Cc2cc3cc(OC4CC(OC5CC(O)C(O)C(C)O5)C(O)C(C)O4)c(C)c(O)c3c(O)c2C(=O)[C@H]1OC1CC(OC2CC(OC3CC(C)(O)C(O)C(C)O3)C(O)C(C)O2)C(O)C(C)O1)C(C)C (stereo partly specified) | 23.9% | 6.32% (active) | -24.3% (active) | 8.43% (active) | 18.8% | -74.3% (active) | -65.1% (active) | -76.2% (active) | -1.86% (active) |
| COc1ccc2c(CCCc3ccc(Cl)cc3Cl)c3[n+](cc2c1OC)CCc1cc2c(cc1-3)OCO2 | 24.4% | -15.6% (active) | 15.2% | 16.7% | -14.2% (active) | -99.6% (active) | -68.2% (active) | -80.3% (active) | -35.6% (active) |
| CSc1nc2ncnc(SC)c2[nH]1 | 110% | 89.6% | 86.8% | 116% | 91.6% | 106% | 110% | 99.3% | 107% |
| CC(C)C1CCC(C)C(C2(C#N)C(N)=NC(N)=C2C#N)C1=O (stereo unspecified) | 101% | 96.2% | 84% | 101% | 86% | 101% | 102% | 92.5% | 107% |
| Cc1oc2c(C(=O)N/N=C\c3ccc(O)cc3O)c[nH]c2c1C | 9.44% (active) | 25.6% | 40.2% | 35.5% | 43.4% | 23.6% | 2.05% (active) | -7.96% (active) | 32.1% |
| CCCCOc1nc2cc(Cl)ccc2cc1/C=C/c1cc(/C=C/c2cc3ccc(Cl)cc3nc2OCCCC)n(-c2ccccc2)n1 | 112% | 88.9% | -17.4% (active) | 69.9% | 86.3% | 106% | 72.7% | 86.2% | 112% |
| CCOc1cc2ncc(C#N)c(Nc3ccc(OCc4ccccn4)c(Cl)c3)c2cc1NC(=O)/C=C/CN(C)C | -0.289% (active) | -54.5% (active) | 34.1% | -44.2% (active) | 9.27% (active) | 14.8% | -64.1% (active) | -67.8% (active) | -79.5% (active) |
| CC(=O)C1=C(C)NC(SCc2nnc(-c3ccc(C)cc3)o2)=NC1c1ccc(F)cc1 (stereo unspecified) | 101% | 110% | 98.5% | 94.1% | 85.3% | 99% | 84.6% | 93.2% | -78.4% (active) |

— PubChem BioAssay (NCI)
